# What was measured:
# Settings in all cases: concentration: 1 μM, replicates: in singlicate; n = 1
# CSF1R = tested on: CSF1R
# CSK = tested on: CSK
# CSNK1A1L = tested on: CSNK1A1L
# CSNK1A1 = tested on: CSNK1A1
# CSNK1D = tested on: CSNK1D
# CSNK1E = tested on: CSNK1E
# CSNK1G1 = tested on: CSNK1G1
# CSNK1G2 = tested on: CSNK1G2
# CSNK1G3 = tested on: CSNK1G3
# CSNK2A1 = tested on: CSNK2A1
# CSNK2A2 = tested on: CSNK2A2
# CTK = tested on: T1, CTK
# T1 construct: gene MATK
# DAPK1 = tested on: DAPK1
# DAPK2 = tested on: DAPK2
# DAPK3 = tested on: DAPK3
# DCAMKL1 = tested on: T2, DCAMKL1
# T2 construct: gene DCLK1
# DCAMKL2 = tested on: T3, DCAMKL2
# T3 construct: gene DCLK2
# DCAMKL3 = tested on: T4, DCAMKL3
# T4 construct: gene DCLK3
# DDR1 = tested on: DDR1
# DDR2 = tested on: DDR2
# 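Further: KINOMEscan kinase panel screen.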
SMILES,%Inh (CSF1R) [%],%Inh (CSK) [%],%Inh (CSNK1A1L) [%],%Inh (CSNK1A1) [%],%Inh (CSNK1D) [%],%Inh (CSNK1E) [%],%Inh (CSNK1G1) [%],%Inh (CSNK1G2) [%],%Inh (CSNK1G3) [%],%Inh (CSNK2A1) [%],%Inh (CSNK2A2) [%],%Inh (CTK) [%],%Inh (DAPK1) [%],%Inh (DAPK2) [%],%Inh (DAPK3) [%],%Inh (DCAMKL1) [%],%Inh (DCAMKL2) [%],%Inh (DCAMKL3) [%],%Inh (DDR1) [%],%Inh (DDR2) [%]
CCn1c(-c2ccoc2)nc2cnccc21 [SB-733887],8,0,0,0,12,3,0,0,4,0,13,0,0,0,14,34,0,0,27,14
O=C(NCCNc1ccnc(Nc2ccc(F)cc2)n1)Nc1ccc2c(c1)OCO2 [GSK1379882],18,2,0,0,2,42,3,0,22,3,16,0,19,8,26,0,0,0,0,18
O=C(Nc1ccc2c(c1)OCO2)NC1CCN(c2ccnc(NCc3ccc(F)cc3)n2)CC1 [GSK1379859],0,0,15,0,0,36,0,0,20,0,22,0,22,0,0,14,0,18,9,0
Cc1nnc(-c2ccc3ncn(-c4ccc(S(C)=O)cc4)c3c2)o1 (stereo not drawn),12,0,14,0,9,8,0,18,24,22,35,0,26,0,0,37,12,9,0,0
COc1ccc(CNC(=O)NC2CCN(c3ccnc(Nc4ccc(F)cc4)n3)C2)cc1 (stereo not drawn) [GSK1379706],16,5,12,25,29,15,21,0,23,4,12,0,0,14,30,14,60,2,8,63
Cc1nnc(-c2ccc(C)c(-c3ccc(C(=O)O)cc3)c2)o1 [GW608005],0,0,0,0,0,8,7,0,9,21,8,0,0,0,0,0,0,0,7,1
Cc1cccc(-c2cc(-c3c[nH]nc3-c3ccccn3)ccn2)c1 [GW679395],53,0,2,0,25,10,8,0,6,0,8,0,6,0,16,14,0,13,36,8
CCS(=O)c1ccc(-c2coc3ccc(-c4nnc(C)o4)cc23)cc1 (stereo not drawn),0,19,0,1,0,0,0,0,0,21,31,0,14,0,0,36,0,0,0,16
COc1cc(Nc2nccc(N3CCC(NC(=O)C4COc5ccccc5O4)C3)n2)cc(OC)c1OC (stereo not drawn) [GSK1379761],20,0,0,0,0,0,3,0,2,0,0,0,0,20,11,0,0,0,1,61
COc1cc2nccc(Nc3cccc(Oc4ccccc4)c3)c2cc1OC.Cl [GW284543],0,11,12,0,0,5,0,0,26,0,4,10,0,0,0,11,0,23,17,9
Nc1nc(-c2ccccc2F)c(-c2ccnc3ccccc23)s1 [GW560459],0,0,7,72,66,51,13,1,25,0,0,0,0,0,13,12,1,1,7,34
O=C(NCc1cccs1)c1cc(C(=O)c2c(Cl)cccc2Cl)c[nH]1 [GW823670],13,0,0,0,0,0,0,0,0,0,0,0,0,8,22,14,18,2,26,0
COc1cc(Nc2ccnc3ccc(C(F)(F)F)cc23)cc(OC)c1OC [GW577382],8,3,19,36,21,9,3,0,27,10,62,8,0,4,26,5,0,2,0,23
COc1cccc(C2=C(N(C)c3ccccc3)C(=O)NC2=O)c1 [SB-334865],4,0,1,0,15,2,1,0,2,0,3,0,6,0,14,18,0,16,0,22
COC(=O)c1c(-c2ccccc2)c2cc(C)ccc2c(=O)n1Cc1ccccc1,17,0,0,0,0,0,0,5,0,0,0,0,1,0,0,0,6,0,60,33
CCn1c(-c2nonc2N)nc2ccccc21 [SB-693162/GW549034],0,5,0,6,7,0,0,0,0,21,19,31,13,0,0,0,0,13,0,0
O=C(Nc1n[nH]c2nc(-c3ccccc3)c(Br)cc12)C1CC1 [SB-708998],0,0,0,6,0,0,10,2,15,6,4,0,0,0,0,0,0,0,23,9
Nc1n[nH]c2ncc(-c3ccccc3)cc12 [SB-517081],47,0,9,0,30,15,68,0,6,0,11,0,12,0,29,13,13,22,0,23
Nc1ncnc2c1ncn2-c1cccc2ccccc12 [SKF-97184],3,0,0,0,0,11,0,0,0,0,0,0,0,0,0,0,13,15,0,59
COc1ccc(-c2cc3c(C)nc(N)nc3n([C@H]3CC[C@H](OCCO)CC3)c2=O)cn1,5,13,0,24,1,4,0,0,0,0,11,2,11,0,0,0,0,0,0,0
COc1cc2ncn(-c3cc(OCc4ccc(S(C)(=O)=O)cc4)c(C(N)=O)s3)c2cc1OC [GW869979],0,0,0,0,0,13,0,10,3,19,0,15,0,0,9,1,19,0,20,2

# — paper PMC5540273 (PLoS ONE, 2017)
